Compound activity as filed in PubChem BioAssay.
HT1080-NT tox: qHTS for induction of synthetic lethality in tumor cells producing 2HG: qHTS for the HT-1080-NT fibrosarcoma cell line. HT-1080-NT fibrosarcoma viability, CellTiter-Glo ATP luminescence, 48 h. Potency, µM (titrated, usually from 46.1 µM), inactives show top-dose activity, negative = less viability, hits mostly cytotoxic. actives 1.6% (n = 360,000). AID 686970, 2013;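 also: NT is the 2HG producing partner of a matched IDH1 knockdown line; 0% = DMSO-treated cells and -100% = media-only wells without cells; nearly all actives have a fitted effect of over 55% in size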
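Luminescent CellTiter-Glo readout after 48 hours of compound exposure at 37 degrees C defined viability of HT-1080-NT cells. Activity was normalized to DMSO wells and cell-free media wells; concentration-response curves were fitted and assigned curve classes.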
KB-V1 MDR tox: qHTS assay for MDR1-selective chemotherapeutics: Primary screen using the drug-selected MDR subline cells KB-V1 | KB-V1 MDR cells viability, CellTiter-Glo, 72 h | Potency, µM (series often up to 46.1 µM), actives largely listed as cytotoxic | actives 3.4% (n = 400,000) | AID 1347076, 2019; also: % is scaled to controls: 0 for no effect and ±100 for the full control effect; nearly all actives have a fitted effect of over 60% in size
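KB-V1 cells (P-gp-expressing MDR subline of KB-3-1) in phenol-red-free DMEM with 10% FBS were exposed to library compounds over a concentration series for 72 h at 37 degrees C. Viability read by CellTiter-Glo luminescence; concentration-effect curves fitted after normalization.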
HT1080 IDH1KD tx: qHTS for induction of synthetic lethality in tumor cells producing 2HG: qHTS for the HT-1080-IDH1KD cell line. HT-1080 IDH1 knockdown viability, ATP luminescence, 48 h. Potency, µM (titrated, usually from 46.1 µM), for inactives: at the highest dose activity, negative = toxicity, most hits filed as cytotoxic. actives 2% (n = 360,000);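 also: 0% = DMSO wells and -100% = cell-free medium wells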
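Assay cells: HT-1080 with IDH1 knockdown, 750 per well, RPMI/5% FBS. Exposure: 48 h at 37 °C following 2 h pre-incubation. Read: CellTiter-Glo luminescence; fitted concentration-response, curve class assigned.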
MCF10A rereplic: A quantitative high throughput screen for small molecules that induce DNA re-replication in MCF 10a normal breast cells; MCF 10A DNA re-replication, Hoechst nuclear intensity, 48 h; Potency, µM (series often up to 46.1 µM), for inactives: at the highest dose activity, positive = re-replication, actives largely listed as activators; actives 2.9% (n = 350,000); also: % of control where 0% means no effect; nearly all actives have a fitted effect of over 50% in size
KB-3-1 tox: qHTS assay for MDR1-selective chemotherapeutics: Primary screen using the parental adenocarcinoma cell KB-3-1; KB-3-1 viability, CellTiter-Glo ATP luminescence, 72 h; Potency, µM (doses to about 46.1 µM), actives largely listed as cytotoxic; actives 1.4% (n = 400,000); also: % is scaled to controls: 0 for no effect and ±100 for the full control effect; nearly all actives have a fitted effect of over 60% in size
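Multi-concentration cytotoxicity screen in KB-3-1 cells grown in DMEM lacking phenol red with 10% FBS. After 72 h at 37 °C with compound, ATP-dependent luminescence was recorded.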
SW480 rerep: A quantitative high throughput screen for small molecules that induce DNA re-replication in SW480 colon adenocarcinoma cells; SW480 DNA re-replication, Hoechst DNA content imaging, 48 h; Potency, µM (doses to about 46.1 µM), for the others: at the highest dose re-replication activation, most hits filed as activators; actives 1.8% (n = 340,000); AID 624297, 2012; also: % of control where 0% means no effect; nearly all actives have a fitted effect of over 55% in size
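Quantitative HTS format with DMSO vehicle controls; 48 hr drug incubation at 37 C, then 40 min Hoechst staining and scanning imager measurement at 405 nm excitation.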
An asterisk follows results filed as active; i = inactive; ? = inconclusive; / = no result given. Most compounds without a hit are left out; they make up all but 7.9% or so of the library. Calls follow the shape of the dose curve; as a rule, active = well fitted curve in the direction sought with a large enough effect; inconclusive = small, poorly fitted or top-dose-only effect, or another doubt; inactive = no such curve, though single readings can be large; an effect the other way counts as inactive or inconclusive. Potency is read from the fitted curve at half-maximal effect.

SMILES	HT1080-NT tox	KB-V1 MDR tox	HT1080 IDH1KD tx	MCF10A rereplic	KB-3-1 tox	SW480 rerep
Cc1csc(NC(=O)CSc2nnc(-c3ccoc3C)n2C(C)c2ccccc2)n1 (stereo unspecified)	-27%	i	-26%	?	i	15µM*
OCC#CCSc1nnc(-c2cccc3ccccc23)o1	/	i	/	23%	i	-7%
COc1cc(NC(=O)c2ccc(-c3c(C)noc3C)c3ccoc23)cc(OC)c1OC	-27%	5.8µM*	?	/	?	/
O=C(NCC1CC1)C1Cc2c(-c3ccc(Cl)cc3)ccnc2O1 (stereo unspecified)	-17%	?	-20%	/	i	/
O=C(NCc1ccc(F)cc1)C1CCCN(C(=O)Nc2ccc(F)cc2)C1 (stereo unspecified)	-12%	i	-16%	4%	i	2%
COC(=O)c1sc(N)c(C(=O)OC)c1COC(=O)c1c(C)noc1C	7.1µM*	5.2µM*	6.3µM*	9.2µM*	5.2µM*	2.9µM*
Cc1occc1C(=O)NNC(=O)COc1ccc(Br)cc1Br	-1%	15µM*	-10%	4%	i	1%
O=C(Cn1cccc1C(=O)c1ccccc1)NCc1ccc(F)cc1	2%	i	18%	7%	i	-1%
CSc1ccc(NC(=O)N2CC=C(n3c(=O)[nH]c4ccccc43)CC2)cc1	-20%	16µM*	?	?	16µM*	?
CCCC1=Nc2cc(C(=O)NC(C)c3ccccc3)ccc2Sc2ccc(C)cc21 (stereo unspecified)	/	i	/	/	i	/
COc1ccc(C(=O)NC2CCCCCC2)cc1S(=O)(=O)N1CCCc2ccccc21	14%	i	5%	-3%	?	20%
C=C(C(=O)c1ccccc1)C(C(=C)C(=O)c1ccccc1)c1ccc(OC)cc1	4%	?	-6%	?	?	?
C[C@H]1CN([C@@H](C)CO)C(=O)CCCn2nncc2CO[C@@H]1CN(C)S(=O)(=O)c1cccc(F)c1	4%	i	-1%	/	i	/
O=C(NNC(=O)c1ccc(Br)s1)c1cccc(Cl)c1	0%	i	-14%	2%	i	4%
CCOC(=O)c1c(C)[nH]c(C(=O)COC(=O)c2cnccn2)c1C	1%	i	-11%	?	i	-10%
Cc1ccc(NC(=O)c2c(C)oc3ncn(C)c(=O)c23)cc1F	/	i	/	/	i	/
Cc1c(O)ccc(C(=O)CN2CCN(c3ccc(F)cc3)CC2)c1O	-1%	i	-8%	3%	i	15%
CCN(CC)CCCNc1ccc(-c2nnc(-c3ccc(OCC(C)C)cc3)o2)cn1	-8%	?	?	?	21µM*	21µM*
CCCCOc1ccccc1Cn1c(=O)sc2ccccc21	/	i	/	/	i	/
COc1ccccc1N1CCN(C2CCN(C(=O)c3cccc(F)c3)CC2)CC1	7%	16µM*	-1%	12%	i	-2%
COc1cc(C(=O)N2CCN(S(=O)(=O)c3ccc(F)cc3)CC2)cc(OC)c1OC	8%	21µM*	-2%	9%	i	3%
CCn1c(CNc2ccc(OC)cc2)nnc1SCC(=O)Nc1ccc(F)cc1	-1%	21µM*	-5%	-2%	i	2%
CC(NNC(=S)N1CCCCCC1)c1ccc2ccccc2n1 (stereo unspecified)	23µM*	i	?	/	?	/
Cn1cccc1-c1cc2n(n1)CCC(=O)N2CCCC(=O)NCc1ccc(F)cc1	/	i	/	/	i	/
O=C(Nc1cccc(S(=O)(=O)N2CCOCC2)c1)c1ccc(Cl)c([N+](=O)[O-])c1	3%	i	-1%	9.2µM*	i	16µM*
SMILES	HT1080-NT tox	KB-V1 MDR tox	HT1080 IDH1KD tx	MCF10A rereplic	KB-3-1 tox	SW480 rerep
CCN(CC)C(=O)c1ccc(-c2nnc(Nc3ccc(O)cc3)c3ccccc23)cc1	11%	i	10%	-3%	i	-2%
Cc1ccc2nc(-c3ccccc3)c(Cc3ccsc3)n2c1	1%	21µM*	-6%	/	?	/
CN1C(=O)C(CC(=O)Nc2ccc(Cl)cc2)N(Cc2ccco2)C1=S (stereo unspecified)	-1%	i	0%	21µM*	i	140%
CCOC(=O)NC(=O)c1cn(Nc2ccccc2C(F)(F)F)c(=O)[nH]c1=O	1%	i	-9%	12%	i	-134%
CCCCNC(=O)C(Sc1ccccc1)c1ccccc1 (stereo unspecified)	4%	15µM*	2%	9%	i	-58%
Cc1cc(Nc2ccccc2)nc(NCc2ccccc2)n1	?	10µM*	23µM*	16µM*	21µM*	?
O=C(CCc1nc2ccccc2c(=O)[nH]1)Nc1ccc(Cl)c(Cl)c1	-14%	21µM*	?	20%	i	-107%
COc1cc(CSc2ncc(CO)n2Cc2ccc(C)cc2)cc(OC)c1	/	i	/	/	i	/
CC(C)c1nnc(NC(=O)c2nc(S(=O)(=O)Cc3ccccc3F)ncc2Cl)s1	18µM*	i	?	0.73µM*	?	12%
O=C(Cc1ccc(NC2=NC3CS(=O)(=O)CC3S2)cc1)NCc1ccccc1Cl (stereo unspecified)	10%	i	6%	2%	i	-11%
Nc1nc2cc3ccccc3cc2[nH]c1=O	0%	3.7µM*	-5%	5%	6.5µM*	6%
CC(C)c1ccc(OCC(O)CN2CCN(c3ccccc3)CC2)cc1 (stereo unspecified)	?	?	16µM*	?	i	?
COc1ccccc1N1CCN(C(=O)c2ccc3nc(-c4ccco4)c(-c4ccco4)nc3c2)CC1	?	23µM*	?	23µM*	?	?
Clc1ccc(CN2C3=NCCCN3c3ccccc32)cc1Cl	?	?	?	16µM*	?	10%
CCOCCCn1c(SCc2nc3ccccc3s2)nc2ccccc2c1=O	?	2.3µM*	?	?	12µM*	?
COC(=O)[C@@H]1ON2OCC(C)=C3CCCC[C@@]32[C@H]1C(=O)OC	10%	i	0%	/	i	/
COc1ccc(S(=O)(=O)N2CCc3ccccc32)cc1NC(C)=O	9.2µM*	?	?	8.2µM*	23µM*	?
